The list is not random: actives were taken first. Their share in the collection is about 11%.
OTUD3 block = human OTUD3 deubiquitinase inhibition. Q5T2D3. purified OTUD3, Ub-rhodamine fluorescence, 2 h. inhibition, % at 25 µM. 0.7% of 47,000 active
USP17 inh = human USP17-like deubiquitinase inhibition; 6.5% of 47,000 active; AID 1645855; A8MUK1; purified USP17, Ub-rhodamine cleavage fluorescence, 3 h; inhibition, % at 50 µM
USP30 inh = blocks human USP30 ubiquitin-rhodamine cleavage; Q70CQ3; purified USP30, Ub-rhodamine cleavage fluorescence; inhibition, % at 25 µM; 5.3% of 47,000 active; AID 1645860
Target sequence (Q70CQ3 whole entry, looked up): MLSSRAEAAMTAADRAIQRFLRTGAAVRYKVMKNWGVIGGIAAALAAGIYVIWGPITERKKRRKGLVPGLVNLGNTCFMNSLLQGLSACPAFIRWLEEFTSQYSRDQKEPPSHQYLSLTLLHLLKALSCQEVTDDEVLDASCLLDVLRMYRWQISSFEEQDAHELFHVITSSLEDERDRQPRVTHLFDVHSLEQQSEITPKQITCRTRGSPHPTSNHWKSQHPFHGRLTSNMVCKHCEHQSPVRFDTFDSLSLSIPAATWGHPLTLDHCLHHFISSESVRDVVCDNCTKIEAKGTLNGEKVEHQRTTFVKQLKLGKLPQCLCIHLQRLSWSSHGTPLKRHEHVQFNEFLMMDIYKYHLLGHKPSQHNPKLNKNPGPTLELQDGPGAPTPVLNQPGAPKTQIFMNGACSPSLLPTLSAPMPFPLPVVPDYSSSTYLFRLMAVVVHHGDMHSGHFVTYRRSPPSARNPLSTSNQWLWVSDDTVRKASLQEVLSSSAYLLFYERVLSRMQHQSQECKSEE
USP28 block = inhibitors of human USP28 deubiquitinase; Q96RU2; purified USP28, Ub-rhodamine cleavage fluorescence, 30 min; inhibition, % at 25 µM; 3% of 47,000 active; AID 1645857
* = called active by the depositor; . = no result shown. No stated cut-off is given here; in the data, active means inhibition above about 30%; inactive means the rest.

SMILES	OTUD3 block	USP17 inh	USP30 inh	USP28 block
CCCn1c(CCC(=O)O)nc2cc(S(=O)(=O)N3CCOCC3)ccc21	-5	-3	-26	-11
COc1ccccc1-c1nc(-c2cn(-c3ccc(C)cc3)nn2)no1	11	62*	11	1
Cc1ccc(C(O)Cn2cc(C(=O)Nc3cccc(C)c3)nn2)cc1 (configuration not stated)	-1	80*	.	.
COc1cc(C2C3=C(CC(c4ccccc4)CC3=O)Nc3ccccc3N2C(=O)C2CC2)cc(OC)c1OC (configuration not stated)	6	45*	12	0
O=C(COc1ccccc1)Nc1cnc(-c2ccccc2)nc1	-4	44*	-23	-11
COc1ccc(CN2CC[C@H](c3nc4ccc(C#N)cc4[nH]3)C2)cc1	-15	.	-21	-10
O=S(=O)(Nc1ccc(Oc2ccccc2)cc1)c1ccccc1	24	70*	64*	60*
COc1cc(NS(=O)(=O)c2cc3c(cc2Cl)N(C(C)=O)CCO3)cc(OC)c1OC	-6	-15	-18	-13
Cc1ccccc1C(=O)Nc1cccc(-n2cnnn2)c1C	-51	-24	-252	-76
O=C1c2c(O)cc(O)cc2OC(c2ccc(O)c(O)c2)C1O (configuration not stated)	62*	65*	60*	56*
Cc1ccccc1NC(=O)CN1C(=O)CC(c2ccccc2)S(=O)(=O)c2ccccc21 (configuration not stated)	14	23	6	14
Cc1ccn2cc(CCNS(=O)(=O)c3cc([N+](=O)[O-])ccc3C)nc2c1	10	.	21	3
Cc1cc(C2CN(C(=O)c3cc(C(C)(C)C)[nH]n3)CCO2)ccn1 (configuration not stated)	6	3	12	5
Cc1nc(-c2ccc(-c3noc(-c4ccnn4C)n3)cc2)cs1	-5	33*	40*	0
Cc1cccc(NC(=O)N2CCCn3nnc(COCC4CC4)c3C2)c1	14	14	26	16
COc1cc(OC)cc(C(=O)Nc2n[nH]c(C)c2-c2cccc(C)c2)c1	1	-9	16	27
COc1ccc(CCNC(=O)COc2cc(C)c3ccc(OC)cc3n2)cc1	-7	46*	-31	-5
Cc1c(-c2ccc(C#N)cc2)oc2ccc(Br)cc2c1=O	-1	70*	-4	0
Cc1c(C(=O)NCC2CCCCC2)nnn1-c1cccc2c1CCN(S(C)(=O)=O)C2	-3	-15	-27	-12
C=C1C=C(CCC(=O)O)C(=O)OC1/C=C/C=C/C (configuration not stated)	96*	101*	80*	99*
COc1cc(OC)c2c(C)c(CC(=O)Nc3cccc(C(C)O)c3)c(=O)oc2c1 (configuration not stated)	5	30*	7	9
CC(C)CC1NC(=O)C2CCCN2C1=O (configuration not stated)	33*	71*	18	51*
CCOc1cc(CNc2nn[nH]n2)ccc1OCc1ccccc1	-6	-6	-12	-8
Cc1ccccc1Cn1ccc2ccn(Cc3cccnc3)c2c1=O	20	14	30*	60*
CCn1c(=O)c(-c2ccc(C(=O)Nc3cc(C)ccc3OC)cc2)nc2cccnc21	8	37*	21	11
SMILES	OTUD3 block	USP17 inh	USP30 inh	USP28 block
O=C(CS(=O)(=O)c1ccc(F)cc1)Nc1ccc(-c2nc3ccccc3s2)c(O)c1	14	37*	-9	1
COCCCn1c(C(=O)NCCc2ccccc2)cc2c(=O)n3cccc(C)c3nc21	0	71*	28	1
Cc1noc(C)c1C1CCCN1S(=O)(=O)c1ccc(Cl)cc1 (configuration not stated)	3	3	17	6
COc1ccc(S(=O)(=O)N(C)CC(=O)N2CCC(Cc3ccccc3)CC2)cc1	0	-4	14	13
O=C(CO)N1C[C@H](Oc2ccccn2)[C@H]2C[C@@H]1Cc1c2[nH]c2ccccc12	-25	-21	-142	-18
CCn1c(=O)c(C(=O)Nc2ccc(Br)c(C)c2)nc2ccccc21	6	20	40*	7
O=C(COC(=O)c1cc2ccccc2cc1O)NCCCc1ccccc1	10	12	22	17
Cc1cccc(C(=O)N2CCc3cc(-c4nc(NC(=O)CN5CCCCCC5)sc4C)ccc32)c1	-15	17	-13	1
c1cc(-c2noc([C@@H]3CCCN3CC3CC3)n2)cc(N2CCCC2)n1	0	-1	-21	-6
O=C(Nc1ccc2nc3n(c(=O)c2c1)CCCC3)c1cccc(F)c1	8	2	21	16
O=C1CC(c2noc(-c3ccccn3)n2)CN1c1cccc(F)c1 (configuration not stated)	18	16	32*	16
Cc1cc(NC(=O)C(=O)NCC2CCN(C(C)C)CC2)no1	10	10	33*	2
COc1ccc(NS(=O)(=O)c2ccc3c(c2)NC(=O)CS3)cc1Cl	-11	-5	0	-8
CCOc1ccccc1C(=O)Oc1ccc2c(C)cc(=O)oc2c1	2	59*	31*	8
O=C1NCC2(C/C=C/CCOc3ccccc31)CCN(C(=O)c1n[nH]c3c1CCC3)CC2	5	8	22	19
COC(=O)c1[nH]c(C)c(CN(C)C(=O)c2ccc(F)c(F)c2)c1C	-3	0	0	-1
NS(=O)(=O)c1ccc(NC(=O)Cn2cnc3cc([N+](=O)[O-])ccc3c2=O)cc1	18	59*	20	41*
COc1ccc(CNC(=O)[C@H](CCSC)NC(=O)N2CCn3c2nc2ccccc23)cc1	1	9	44*	-3
COc1ccc(C(=O)NCCc2cccs2)cc1	10	-3	14	9
Cc1ccc(C(CNC(=O)COc2ccc(Cl)cc2)N2CCN(C)CC2)cc1 (configuration not stated)	-8	-12	-8	-6
NCCCC(N)CC(=O)NCCCC(N)CC(=O)NCCCC(N)CC(=O)NCCCC(N)CC(=O)NCCCC(N)CC(=O)NCCCC(N)CC(=O)NC1C(NC2=N[C@@H]3C(=O)NC[C@@H](O)[C@H]3N2)OC(CO)C(OC(N)=O)C1O (some centres not stated)	22	1	32*	23
CN(C)C(=O)CN1C(=O)[C@]2(C)[C@H](c3ccccc31)[C@@H](C(N)=O)CN2C(=O)C1CCCCC1	16	11	25	13
CCCCN1CC(C(=O)Nc2ccc(C(=O)Nc3ccc(Br)c(C)c3)cc2)CC1=O (configuration not stated)	-2	39*	-27	-2
Cn1c(=O)[nH]c(=O)c2c1nc(N1CCN(C(c3ccccc3)c3ccccc3)CC1)n2CCSc1ncccn1	3	1	30*	12
Cc1nc(Nc2nc3ccccc3s2)nc2c1CCC2	-3	6	3	-1
SMILES	OTUD3 block	USP17 inh	USP30 inh	USP28 block
COc1ccccc1/C=C/C(=O)NC(Cc1ccccc1)c1nc2ccccc2[nH]1 (configuration not stated)	-5	45*	-89	-2
CCCNc1cc(N2CCCC(CCC(=O)Nc3ccc(C)cc3C)C2)ncn1 (configuration not stated)	3	-37	0	0
COc1ccc2nc(-c3ccc(NC(=O)c4cccc(OC)c4OC)cc3)cn2n1	-21	81*	-28	-3
COc1ccc(-c2cc(C(F)F)n3ncc(C(=O)NCC4CCCO4)c3n2)cc1 (configuration not stated)	2	33*	.	.
O=C(COC(=O)c1ccc2c(=O)n3c(nc2c1)CCCCC3)NCC1CCCCC1	9	55*	65*	41*
c1ccc(-c2cc(-c3nnc4c5ccccc5cnn34)[nH]n2)cc1	0	47*	7	-7
O=C(C1CCOCC1)N1CCCCCC1C1CCN(c2ncccn2)CC1 (configuration not stated)	0	1	0	0

High-throughput results from PubChem.
